Results on 9 compounds are retold here after PubChem BioAssay (NCATS).

Records with an inconclusive call do not appear. Values without a mark were called inactive. Active and inactive are the calls of the source. Calls follow the shape of the dose curve; as a rule, active = well fitted curve in the direction sought with a large enough effect; inconclusive = small, poorly fitted or top-dose-only effect, or another doubt; inactive = no such curve, though single readings can be large or run the other way.
% is scaled to controls: 0 for no effect and ±100 for the full control effect; potency is read from the fitted curve at half-maximal effect.

A short description of the test: qHTS Assay for Identifying Gametocytocidal Compounds (AID 743244).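 As to max response: actives lower the fluorescent signal which means gametocytes are killed.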 The following applies: P. falciparum 3D7 stage III-V gametocytes, alamarBlue, 72 h; max response: stronger effect = lower value. The method, boiled down:
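A resazurin-based viability read-out was applied to mature P. falciparum gametocytes: 72 h compound treatment, then 24 h dye incubation, with falling fluorescence signalling gametocytocidal effect.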
With `CC(C)(C)C(=O)OCOC(=O)[C@@H]1N2C(=O)[C@@H](N=CN3CCCCCC3)[C@H]2SC1(C)C`, the max response was 2.95%.
The same measure, in the same setting: as for `CO/N=C(\C(=O)N[C@@H]1C(=O)N2C(C(=O)O)=C(CSc3cnns3)CS[C@H]12)c1csc(N)n1`, the figure is 2.82%.
Take `O=C1CSC2(CCN(CCCN3c4ccccc4Sc4ccc(Cl)cc43)CC2)N1`: the max response is -3.9%.
Still for that read-out and setting: as for `Nc1ncnc2c1ncn2[C@@H]1O[C@H](COP(=O)(O)OP(=O)(O)OP(=O)(O)O)[C@@H](O)[C@H]1O`, the figure is -2.1%.
Take `N[C@H](C(=O)O)[C@@H]1CC(Cl)=NO1`: the max response is 8.42%.
As to `CC(=O)Oc1cc(C)c(OC(C)=O)c2ccccc12`, the Potency was 6.31 µM (active).
Turning to `CCC(=O)O[C@@H]1CC(=O)O[C@H](C)C/C=C/C=C/[C@H](O)[C@H](C)C[C@H](CC=O)[C@H](O[C@@H]2O[C@H](C)[C@@H](O[C@H]3C[C@@](C)(O)[C@@H](OC(=O)CC)[C@H](C)O3)[C@H](N(C)C)[C@H]2O)[C@H]1OC`, the max response was 4.15%.
As to `Cc1cn([C@H]2C[C@H](O)[C@@H](CO)O2)c(=O)[nH]c1=O`, the max response was 5.37%.
For the compound `CC1(C)S[C@@H]2[C@H](NC(=O)[C@@H](NC(=O)N3CCNC3=O)c3ccccc3)C(=O)N2[C@H]1C(=O)O`, the max response is 5.13%.
